# In PubChem BioAssay AID1159580 (chemical genetic matrix, 2015):
# Where “and” joins values, the source holds several entries; their conditions need not be identical. Identical values can stand only once. Among all 5,500 compounds or so, about 2,000 (36%) were called active. Not shown: some 18% with an inconclusive outcome. No stated cut-off is given here; in the data, active means normalized growth mostly below about 0.91 (no sharp cut-off); inconclusive means no clear call, values can overlap the other calls; inactive means mostly above about 0.92. This is one part of the list.
# Assay: chemical genetic growth profiling, strain panel (AID 1159580);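 further: tested at 20 µM; growth read once vehicle control cultures reached saturation at 30 °C; 1 = growth at the plate median or of vehicle wells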
# Details: growth OD
structure (smiles),measurement,setting,value
CC(C)C1=CC2=CCC3[C@](C)(CCC[C@]3(C)C(=O)O)C2CC1 (stereo not given in full),normalized growth,"S. cerevisiae deletion strains, locus YAL013W, strain DEP1, stronger effect = lower value",0.957 (inactive)
same,normalized growth,"S. cerevisiae deletion strains, locus YBR021W, strain FUR4, stronger effect = lower value",1.03 (inactive)
same,normalized growth,"S. cerevisiae deletion strains, locus YBR229C, strain ROT2, stronger effect = lower value",0.935 (inactive)
same,normalized growth,"S. cerevisiae deletion strains, locus YCL029C, strain bik1, stronger effect = lower value",0.995 (inactive)
same,normalized growth,"S. cerevisiae deletion strains, locus YDL035C, strain GPR1, stronger effect = lower value",0.918 (inactive)
same,normalized growth,"S. cerevisiae deletion strains, locus YDL074C, strain BRE1, stronger effect = lower value",0.923 (inactive)
same,normalized growth,"S. cerevisiae deletion strains, locus YDL101C, strain DUN1, stronger effect = lower value",0.946 (inactive)
same,normalized growth,"S. cerevisiae deletion strains, locus YDL134C, strain PPH21, stronger effect = lower value",0.935 (inactive)
same,normalized growth,"S. cerevisiae deletion strains, locus YDL185W, strain tfp1, stronger effect = lower value",0.975 (inactive)
same,normalized growth,"S. cerevisiae deletion strains, locus YDL192W, strain arf1, stronger effect = lower value",0.939 (inactive)
same,normalized growth,"S. cerevisiae deletion strains, locus YDR101C, strain arx1, stronger effect = lower value",1.05 (inactive)
same,normalized growth,"S. cerevisiae deletion strains, locus YDR150W, strain NUM1, stronger effect = lower value",0.981 (inactive)
same,normalized growth,"S. cerevisiae deletion strains, locus YDR162C, strain NBP2, stronger effect = lower value",0.724 (active)
same,normalized growth,"S. cerevisiae deletion strains, locus YDR318W, strain mcm21, stronger effect = lower value",0.925 (inactive)
same,normalized growth,"S. cerevisiae deletion strains, locus YDR388W, stronger effect = lower value",0.981 (inactive)
same,normalized growth,"S. cerevisiae deletion strains, locus YDR502C, strain sam2, stronger effect = lower value",0.952 (inactive)
same,normalized growth,"S. cerevisiae deletion strains, locus YEL061C, strain CIN8, stronger effect = lower value",0.97 (inactive)
same,normalized growth,"S. cerevisiae deletion strains, locus YER110C, stronger effect = lower value",0.99 (inactive)
same,normalized growth,"S. cerevisiae deletion strains, locus YER155C, strain BEM2, stronger effect = lower value",1.02 (inactive)
same,normalized growth,"S. cerevisiae deletion strains, locus YER167W, strain BCK2, stronger effect = lower value",0.994 (inactive)
same,normalized growth,"S. cerevisiae deletion strains, locus YGL078C, strain dbp3, stronger effect = lower value",0.978 (inactive)
same,normalized growth,"S. cerevisiae deletion strains, locus YGL086W, strain mad1, stronger effect = lower value",1.02 (inactive)
same,normalized growth,"S. cerevisiae deletion strains, locus YGL248W, strain PDE1, stronger effect = lower value",0.928 (inactive)
same,normalized growth,"S. cerevisiae deletion strains, locus YGR135W, strain pre9, stronger effect = lower value",0.94 (inactive)
same,normalized growth,"S. cerevisiae deletion strains, locus YGR252W, strain gcn5, stronger effect = lower value",0.986 (inactive)
same,normalized growth,"S. cerevisiae deletion strains, locus YHR030C, strain SLT2, stronger effect = lower value",0.996 (inactive) and 0.843 (active)
same,normalized growth,"S. cerevisiae deletion strains, locus YHR079C, strain IRE1 (second series), stronger effect = lower value",0.974 (inactive)
same,normalized growth,"S. cerevisiae deletion strains, locus YHR079C, strain IRE1, stronger effect = lower value",0.851 (active)
same,normalized growth,"S. cerevisiae deletion strains, locus YHR094C, strain hxt1, stronger effect = lower value",0.976 (inactive)
same,normalized growth,"S. cerevisiae deletion strains, locus YHR129C, strain ARP1, stronger effect = lower value",0.967 (inactive)
same,normalized growth,"S. cerevisiae deletion strains, locus YHR200W, strain rpn10, stronger effect = lower value",0.995 (inactive)
same,normalized growth,"S. cerevisiae deletion strains, locus YIL066C, strain RNR3, stronger effect = lower value",0.937 (inactive)
same,normalized growth,"S. cerevisiae deletion strains, locus YIL073C, strain SPO22, stronger effect = lower value",0.902 (inactive)
same,normalized growth,"S. cerevisiae deletion strains, locus YIL125W, strain kgd1, stronger effect = lower value",1 (inactive)
same,normalized growth,"S. cerevisiae deletion strains, locus YIR030C, strain dcg1, stronger effect = lower value",0.974 (inactive)
same,normalized growth,"S. cerevisiae deletion strains, locus YJL095W, strain BCK1, stronger effect = lower value",0.782 (active) and 0.89 (inactive)
same,normalized growth,"S. cerevisiae deletion strains, locus YJL134W, strain LCB3, stronger effect = lower value",0.977 (inactive)
same,normalized growth,"S. cerevisiae deletion strains, locus YJL168C, strain set2, stronger effect = lower value",0.977 (inactive)
same,normalized growth,"S. cerevisiae deletion strains, locus YJL187C, strain SWE1 (second series), stronger effect = lower value",0.96 (inactive)
same,normalized growth,"S. cerevisiae deletion strains, locus YJR043C, strain POL32, stronger effect = lower value",1.02 (inactive)
same,normalized growth,"S. cerevisiae deletion strains, locus YJR066W, strain TOR1, stronger effect = lower value",0.857 (inactive)
same,normalized growth,"S. cerevisiae deletion strains, locus YKL009W, strain mrt4, stronger effect = lower value",0.958 (inactive)
same,normalized growth,"S. cerevisiae deletion strains, locus YKL068W, stronger effect = lower value",0.971 (inactive)
same,normalized growth,"S. cerevisiae deletion strains, locus YKL085W, strain MDH1 (second series), stronger effect = lower value",0.966 (inactive)
same,normalized growth,"S. cerevisiae deletion strains, locus YKL085W, strain MDH1, stronger effect = lower value",0.966 (inactive)
same,normalized growth,"S. cerevisiae deletion strains, locus YKL190W, strain CNB1, stronger effect = lower value",0.958 (inactive)
same,normalized growth,"S. cerevisiae deletion strains, locus YKR001C, strain vps1, stronger effect = lower value",1.01 (inactive)
same,normalized growth,"S. cerevisiae deletion strains, locus YLR039C, strain RIC1, stronger effect = lower value",0.637 (active)
same,normalized growth,"S. cerevisiae deletion strains, locus YLR058C, strain SHM2, stronger effect = lower value",0.944 (inactive)
same,normalized growth,"S. cerevisiae deletion strains, locus YLR102C, strain apc9, stronger effect = lower value",0.985 (inactive)
same,normalized growth,"S. cerevisiae deletion strains, locus YLR113W, strain HOG1, stronger effect = lower value",0.859 (inactive)
same,normalized growth,"S. cerevisiae deletion strains, locus YLR262C, strain YPT6, stronger effect = lower value",0.542 (active)
same,normalized growth,"S. cerevisiae deletion strains, locus YLR268W, strain sec22, stronger effect = lower value",1.01 (inactive)
same,normalized growth,"S. cerevisiae deletion strains, locus YLR330W, strain CHS5, stronger effect = lower value",0.984 (inactive)
same,normalized growth,"S. cerevisiae deletion strains, locus YLR342W, strain FKS1 (second series), stronger effect = lower value",0.859 (inactive)
same,normalized growth,"S. cerevisiae deletion strains, locus YLR371W, strain rom2, stronger effect = lower value",0.992 (inactive)
same,normalized growth,"S. cerevisiae deletion strains, locus YLR418C, strain cdc73, stronger effect = lower value",0.781 (active)
same,normalized growth,"S. cerevisiae deletion strains, locus YML016C, strain PPZ1, stronger effect = lower value",0.966 (inactive)
same,normalized growth,"S. cerevisiae deletion strains, locus YML032C, strain rad52, stronger effect = lower value",0.949 (inactive)
same,normalized growth,"S. cerevisiae deletion strains, locus YML124C, strain tub3, stronger effect = lower value",0.979 (inactive)
same,normalized growth,"S. cerevisiae deletion strains, locus YMR078C, strain ctf18, stronger effect = lower value",0.974 (inactive)
same,normalized growth,"S. cerevisiae deletion strains, locus YMR223W, strain ubp8, stronger effect = lower value",0.923 (inactive)
same,normalized growth,"S. cerevisiae deletion strains, locus YMR307W, strain GAS1, stronger effect = lower value",0.502 (active)
same,normalized growth,"S. cerevisiae deletion strains, locus YNL067W, strain RPL9B, stronger effect = lower value",0.972 (inactive)
same,normalized growth,"S. cerevisiae deletion strains, locus YNL153C, strain GIM3, stronger effect = lower value",0.967 (inactive)
same,normalized growth,"S. cerevisiae deletion strains, locus YNL183C, strain NPR1, stronger effect = lower value",0.894 (inactive)
same,normalized growth,"S. cerevisiae deletion strains, locus YNL233W, strain BNI4, stronger effect = lower value",0.987 (inactive)
same,normalized growth,"S. cerevisiae deletion strains, locus YNL250W, strain rad50, stronger effect = lower value",0.963 (inactive)
same,normalized growth,"S. cerevisiae deletion strains, locus YNL271C, strain bni1, stronger effect = lower value",0.963 (inactive)
same,normalized growth,"S. cerevisiae deletion strains, locus YNL298W, strain CLA4, stronger effect = lower value",0.995 (inactive)
same,normalized growth,"S. cerevisiae deletion strains, locus YNL307C, strain MCK1, stronger effect = lower value",0.945 (inactive)
same,normalized growth,"S. cerevisiae deletion strains, locus YNR052C, strain pop2, stronger effect = lower value",0.95 (inactive)
same,normalized growth,"S. cerevisiae deletion strains, locus YOL006C, strain TOP1, stronger effect = lower value",0.937 (inactive)
same,normalized growth,"S. cerevisiae deletion strains, locus YOL012C, strain htz1",1.21 (inactive)
same,normalized growth,"S. cerevisiae deletion strains, locus YOL147C, strain pex11, stronger effect = lower value",0.987 (inactive)
same,normalized growth,"S. cerevisiae deletion strains, locus YOR061W, strain CKA2, stronger effect = lower value",0.921 (inactive)
same,normalized growth,"S. cerevisiae deletion strains, locus YOR069W, strain VPS5, stronger effect = lower value",0.972 (inactive)
same,normalized growth,"S. cerevisiae deletion strains, locus YOR136W, strain idh2, stronger effect = lower value",0.999 (inactive)
same,normalized growth,"S. cerevisiae deletion strains, locus YOR144C, strain elg1, stronger effect = lower value",0.982 (inactive)
same,normalized growth,"S. cerevisiae deletion strains, locus YOR184W, strain ser1, stronger effect = lower value",0.801 (active)
same,normalized growth,"S. cerevisiae deletion strains, locus YOR231W, strain MKK1, stronger effect = lower value",0.859 (active)
same,normalized growth,"S. cerevisiae deletion strains, locus YOR316C, strain cot1, stronger effect = lower value",0.979 (inactive)
same,normalized growth,"S. cerevisiae deletion strains, locus YPL241C, strain CIN2, stronger effect = lower value",0.967 (inactive)
same,normalized growth,"S. cerevisiae deletion strains, locus YPL256C, strain CLN2, stronger effect = lower value",0.824 (active)
same,normalized growth,"S. cerevisiae deletion strains, locus YPR119W, strain clb2, stronger effect = lower value",0.977 (inactive)
same,normalized growth,"S. cerevisiae deletion strains, locus YPR141C, strain kar3, stronger effect = lower value",0.958 (inactive)
same,normalized growth,"S. cerevisiae deletion strains, locus YPR163C, strain tif3, stronger effect = lower value",0.976 (inactive)
same,normalized growth,"S. cerevisiae deletion strains, locus YPR167C, strain met16, stronger effect = lower value",0.98 (inactive)
same,normalized growth,"S. cerevisiae deletion strains, strain wtn01, stronger effect = lower value",1.06 (inactive)
same,normalized growth,"S. cerevisiae strains, strain wild type, stronger effect = lower value",0.962 (inactive)
